Experimental data taken from PubChem BioAssay AID720509 (The Scripps Research Institute Molecular Screening Center, 2013).
Out of some 370,000 compounds screened, about 760 (0.21%) were called active.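 Rule for the calls: active = inhibition above a per-campaign cutoff: mean of compounds within control limits plus 3 SD (cut at about 15% in these data); inactive = the rest.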 The sample as a whole holds a higher share of actives than the screen did.

Molecular target: Fibrinogen beta chain (Homo sapiens) (UniProt P02675)
Sequence (P02675 whole entry, looked up): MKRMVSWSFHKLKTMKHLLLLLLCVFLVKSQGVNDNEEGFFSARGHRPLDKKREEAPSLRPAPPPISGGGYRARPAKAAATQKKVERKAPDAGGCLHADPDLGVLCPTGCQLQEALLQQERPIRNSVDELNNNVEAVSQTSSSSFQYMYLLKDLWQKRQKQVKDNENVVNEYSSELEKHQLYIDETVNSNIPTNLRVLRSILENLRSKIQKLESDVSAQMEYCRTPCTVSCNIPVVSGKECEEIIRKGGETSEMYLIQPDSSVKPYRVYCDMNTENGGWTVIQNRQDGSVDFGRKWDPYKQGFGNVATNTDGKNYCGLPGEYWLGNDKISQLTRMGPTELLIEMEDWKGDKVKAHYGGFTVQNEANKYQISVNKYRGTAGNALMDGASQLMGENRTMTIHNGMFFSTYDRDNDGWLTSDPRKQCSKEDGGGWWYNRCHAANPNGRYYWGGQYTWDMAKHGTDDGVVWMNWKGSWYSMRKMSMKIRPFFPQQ
Assay: small molecules displacing Tn6 from DD(E) complex – biochemical, fluorescence polarization, human fibrin, Tn6 probe, primary screen (AID 720509);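 note: 0% = median of all compound wells on the plate and 100% = blocking peptide control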
Settings: Fibrin DD(E) TRITC-Tn6 fluorescence polarization displacement; at 8.3 µM; hits give high values

Structure (SMILES)	inhibition
CCOc1ccc(C(=O)Nc2cccc(-c3ccc4nncn4n3)c2)cc1	12.2% (inactive)
O=C(CC(NC(=O)c1ccccc1)c1ccccc1)Nc1ccc(F)c(F)c1 (stereo not drawn)	6.57% (inactive)
COC(=O)C1CN(Cc2cn(Cc3ccc(F)cc3)nn2)CCS(=O)(=O)N1Cc1ccc(Cl)cc1 (stereo not drawn)	10.6% (inactive)
CCCNC(=O)c1cc(C2CCCN(C(=O)c3ccc4c(c3)CCO4)C2)on1 (stereo not drawn)	2.19% (inactive)
CC(C)Nc1ccc(-n2nc3ccccc3[n+]2[O-])cc1	-1.03% (inactive)
COCCn1c(SCC(=O)Nc2ccc3c(c2)CCC3)nc2ccccc2c1=O	-3.38% (inactive)
COc1cc(NC(=S)NNC(=O)CC(C)C)c(OC)cc1Cl	9.57% (inactive)
CC(C)(C)OC(=O)C[C@@H]1C/C=C\C[C@@H](CC(=O)N[C@@H](CO)Cc2ccccc2)C(=O)N2CCC[C@H]2COC1=O	-2.9% (inactive)
CCC1CCCCN1S(=O)(=O)Cc1ccccc1Cl (stereo not drawn)	-7.39% (inactive)
O=C(CCl)NNc1cccc(Cl)n1	30.8% (active)
O=C(Cc1c(Cl)cccc1Cl)NC1CC1	6.01% (inactive)
Oc1ccc(N=Cc2sc3ccccc3c2Cl)cc1	36.1% (active)
COc1cccc(NC(=O)Cn2c3ccc(F)cc3c3nc4n(c(=O)c32)CCS4)c1	-7.55% (inactive)
O=C(NCCCNc1ccc([N+](=O)[O-])cc1Cl)c1ccccc1F	0.76% (inactive)
COCCNc1nc2nonc2nc1N(C)Cc1ccc(C)cc1	-1.67% (inactive)
C[C@@H](C(=O)N1CCNCC1)n1cc(CCC(=O)O)nn1	-0.49% (inactive)
COc1ccc(C2/C=C\CN(S(=O)(=O)c3cccs3)CC(=O)N2Cc2ccc(F)cc2)cc1 (stereo not drawn)	-0.69% (inactive)
Cc1ccc(S(=O)(=O)NCC(=O)NNC(=O)c2ccc(Br)cc2)cc1C	0.07% (inactive)
Cc1cc(-c2nnc(SCC(=O)Nc3ccc(S(N)(=O)=O)cc3)n2N)n[nH]1	-3.55% (inactive)
O=C(NCC1CCCO1)c1ccccc1-c1nc(-c2ccccc2Cl)no1 (stereo not drawn)	8.29% (inactive)

Structure (SMILES)	inhibition
CCc1nc2c(OCc3ccc(C(F)(F)F)cc3)cccn2c1N(C)C(=O)CC(C)C	3.22% (inactive)
Cc1cccc(NS(=O)(=O)c2cc(Cl)ccc2Cl)n1	1.49% (inactive)
O=C(NCCNc1ccccc1[N+](=O)[O-])c1ccccc1F	16.1% (active)
CCc1cccc(CC)c1NC(=O)COc1ccccc1C(=O)c1cc(C#N)c(=O)n(C2CCCCC2)c1	-4.12% (inactive)
O=[N+]([O-])c1ccccc1N/N=C1\CCc2ccccc21	-1.87% (inactive)
Cc1ccccc1OCC(=O)NCC(=O)OCC(=O)c1ccc2ccccc2c1	-2.48% (inactive)
CC(C)Cc1ccc(S(=O)(=O)N2CCN(C(=O)c3ccco3)CC2)cc1	0.21% (inactive)
COc1ccc(CNc2c(CO)cnc3c2cnn3C)cc1	-2.59% (inactive)
NS(=O)(=O)c1ccc(CNC(=O)c2ccc(Cl)cc2[N+](=O)[O-])cc1	9.9% (inactive)
Cc1cc(NC(=O)CCC(=O)N(Cc2ccccc2)C(C(=O)NC2CCCC2)c2ccc(C)o2)no1 (stereo not drawn)	-2.98% (inactive)
O=C(NC1CCCCC1)c1ccc(CNc2c(N3CCOCC3)c(=O)c2=O)cc1	-6.33% (inactive)
O=C(CSc1n[nH]c(-c2cccnc2)n1)Nc1ccnc2ccccc12	-0.07% (inactive)
Cc1cccc(C)c1N1CCN(S(=O)(=O)N2CCOCC2)CC1	-1.95% (inactive)
Cc1cc([N+](=O)[O-])nn1Cc1ccc(F)cc1	-0.46% (inactive)
O=C(C(NS(=O)(=O)c1cccc2nsnc12)c1ccccc1)N1CCN(c2ccccc2)CC1 (stereo not drawn)	8.08% (inactive)
CCOc1cccc(-c2nnc(SCC(=O)NC3CC3)n2C)c1	6.34% (inactive)
Cc1oc2nc(SCC(=O)NCc3cccnc3)nc(N)c2c1C	7.93% (inactive)
COc1ccc2c(c1)c1ncn(Cc3ccccn3)c(=O)c1n2C	-7.12% (inactive)
O=C(NCCCn1ccnc1)C1CCCN(S(=O)(=O)c2cc(Cl)ccc2Cl)C1 (stereo not drawn)	1.05% (inactive)
Cc1cc(C)c2nc(N3CCC(C(=O)NCCN4CCOCC4)CC3)sc2c1	-1.61% (inactive)

Structure (SMILES)	inhibition
Cc1ccccc1N(C(=O)Cc1cccs1)C(C(=O)NC1CCCCC1)c1cn(C)nc1C (stereo not drawn)	-5.36% (inactive)
Cc1ccc(Nc2nc(CSc3nnc(-c4ccncc4)n3-c3ccccc3C)cs2)cc1	-3.59% (inactive)
O=C(Nc1ccc2cn[nH]c2c1)c1ccc(S(=O)(=O)N2CCOCC2)cc1	3.58% (inactive)
COc1ccc(-n2cnnc2SCC(=O)Nc2cccc(S(N)(=O)=O)c2)cc1	11.3% (inactive)
O=C(OCc1cc(=O)n2ccsc2n1)C1(c2ccc(Cl)cc2)CC1	4.84% (inactive)
OCCC1CN(Cc2ccc3nsnc3c2)CCN1C1CCCCC1 (stereo not drawn)	-12.1% (inactive)
CCCCNC(=O)OC1CC2CC1[C@H]1CCCCN1C2=O (stereo partly drawn)	-8.63% (inactive)
Cc1c(C(=O)NCCCc2ccccc2)cccc1[N+](=O)[O-]	7.53% (inactive)
COc1ccc(S(=O)(=O)NC2(C(F)(F)F)N=C3SCCN3C2=O)cc1 (stereo not drawn)	3.58% (inactive)
Cc1cc2ccccc2n1CCNC(=O)COc1ccc2ccccc2c1	52.5% (active)
N#CC1=C(N)Oc2c(sc3ccccc23)C1c1ccco1 (stereo not drawn)	3.91% (inactive)
CCOc1ccc(C(=O)Nc2cc(Cl)ccc2-n2cncn2)cc1OC	2.72% (inactive)
Cc1ccc2c(c1)N(CC(=O)NCCCN1CCCCC1)C(=O)c1cccnc1O2	-7.1% (inactive)
CC(=O)c1ccc(OCCCC(=O)Nc2ccc(C)c(S(=O)(=O)N3CCOCC3)c2)cc1	6.11% (inactive)
Cc1ccccc1OCC(=O)Nc1nnc(S(=O)(=O)N2CCCC2)s1	3.91% (inactive)
COC(=O)C(=Nc1ccccc1)/C(C(=O)C(=O)N(C)c1ccccc1)=C(\O)c1ccc(Cl)cc1	-4.47% (inactive)
O=C(NCc1ccccc1)c1cccc(NC(=O)C2CCCCC2)c1	3.16% (inactive)
O=C(CCN1C(=O)[C@H]2CC=CC[C@H]2C1=O)NCc1nc(-c2ccccc2)no1	1.52% (inactive)
